Experimental data reported in PubChem BioAssay (Tox21).
Where “and” joins values, the source holds several entries; their conditions need not be identical. Identical values can stand only once. Inconclusive results are not listed. A structure can be active in one record and inactive in another. Calls of active or inactive are those of the source. Calls follow the shape of the dose curve; as a rule, active = well fitted activation curve with a large enough effect in the repeat runs; inconclusive = weak or mixed curves; inactive = flat fitted curve, though single readings scatter.

assay: A CellTox Green Cytotoxicity Assay to monitor cytotoxicity in HEK293 cells - 32 hour (AID 1224881); conditions: CellTox Green fluorescence; series mostly up to 35.3 µM; cytotoxicity increase: at the top concentration; also: nearly all actives have a fitted effect of over 40% in size
From the text: National Center for Advancing Translational Sciences [NCATS]
NIH Chemical Genomics Center [NCGC]
U.S. Environmental Protection Agency [EPA]
National Institutes of Environmental Health Sciences [NIEHS]
National Toxicology Program [NTP]
Cell-based models are critical for drug discovery. Determining the natural cytotoxic effects resulting from test compounds is an essential research activity. A CellTox Green Cytotoxicity Assay to monitor cytotoxicity in real time of continues cell culture during 40 hours of the compound treatment was used to screen Tox21 10K library compounds in Hek293 cells. CellTox Green Cytotoxicity Assay is a nonlytic, homogeneous, biofluorescent method to measure cytotoxicity in cell culture after experimental manipulation. The assay system uses a proprietary asymmetric cyanine dye that is excluded from viable cells but preferentially stains the dead cell's DNA. […] Viable cells produce no appreciable increases in fluorescence. Therefore, the fluorescence signal produced by the binding interaction with dead cell DNA is proportional to cytotoxicity.
The mixture of Hek293 cell suspension and reagents were dispensed at 600cells/6 ul/well in 1536-well tissue culture treated black solid bottom plates using a Multidrop dispenser. After the assay plates were incubated at a 37 C/5% CO2 incubator for 5 hours, 23 nL of compounds dissolved in DMSO, positive and negative controls was transferred to the assay plate by a pintool work station. The plates were incubated at 37 C for 40 hours. The fluorescence intensity were measured at 0h, 8h, 16h, 24h, 32h and 40h time points using ViewLux plate reader during compound treatment.
% is scaled to controls: 0 for no effect and ±100 for the full control effect; potency is read from the fitted curve at half-maximal effect.

SMILES | cytotoxicity increase | Potency
Cc1c(NC(C)C)c(=O)n(-c2ccccc2)n1C | -2.37% (inactive) | 
O=C(c1ccccc1)C1CCCCC1 |  | 24.5 µM (active)
Cc1[nH]c(=O)c(C#N)cc1-c1ccc2nccn2c1 | 4.33% (inactive) | 
CCS(=O)(=O)c1ccc(OC)c(C(=O)OC)c1 | -4.6% (inactive) | 
COc1ccc(CCN(C)CCCC(C#N)(c2cc(OC)c(OC)c(OC)c2)C(C)C)cc1OC (stereo not given) | -8.36% (inactive) | 
Cc1cc2c(cc1S(N)(=O)=O)S(=O)(=O)CCC2 | 0.206% (inactive) | 
CC1(C)C(O)C(C)(C)C1O (stereo not given) | -0.196% [at 76.8 µM] (inactive) | 
CCCCC(CC)COC(=O)c1ccccc1O (stereo not given) | -4.83% (inactive) | 
NC(=O)c1ccc([N+](=O)[O-])cc1 | 22.8% [at 76.8 µM] (inactive) | 
CC(C)NC(=O)NC(C)C | -8.27% [at 76.8 µM] (inactive) | 
CC(=O)OCC(=O)[C@@]1(O)CC[C@H]2[C@@H]3CCC4=CC(=O)CC[C@]4(C)[C@H]3C(=O)C[C@@]21C | 3.9% (inactive) | 
C1OCOCO1 | -0.375% [at 76.8 µM] (inactive) | 
CCOC(=O)Nc1ccc(NCc2ccc(F)cc2)nc1N | -14.7% (inactive) | 
COC(=O)c1cc(C(=O)OC)cc(S(=O)(=O)O)c1 | -5.13% [at 76.8 µM] (inactive) | 
Cc1ccc(=O)n(-c2ccccc2)c1 | 2.09% (inactive) | 
CCN(CC)CCOCCOC(=O)C1(c2ccccc2)CCCC1 | 0.527% (inactive) | 
COCCc1ccc(OCC(O)CNC(C)C)cc1 (stereo not given) |  | inactive
NC(=O)COCCN1CCN(C(c2ccccc2)c2ccc(Cl)cc2)CC1 (stereo not given) | -4.72% (inactive) | 
CC(C)(O)C(=O)c1ccccc1 | 8.85% [at 76.8 µM] (inactive) | 
CCOC(=O)c1ccc(C)cc1 | -7.05% [at 76.8 µM] (inactive) | 

SMILES | cytotoxicity increase | Potency
CCOC(=O)c1c(C)n(C)c2ccc(O)cc12 | 2.92% (inactive) | 
Cc1ccc(Cl)cc1Cl | 5.78% [at 76.8 µM] (inactive) | 
CCN1CCC[C@H]1CNC(=O)c1cc(S(N)(=O)=O)ccc1OC | -4.94% (inactive) | 
CC(C)NCCCC1(C(N)=O)c2ccccc2-c2ccccc21 | -8.87% (inactive) | 
O=C1OC(=O)C2CCCCC12 (stereo not given) | 3.67% [at 76.8 µM] (inactive) | 
COC(=O)c1c(Cl)c(Cl)c(C(=O)OC)c(Cl)c1Cl |  | inactive and 43.6 µM (active)
CCCCNC(=O)NCCCC | -1.3% [at 76.8 µM] (inactive) | 
CCCCOCCOCCOCc1cc2c(cc1CCC)OCO2 | 0.524% (inactive) | 
O=C1NC(=O)[C@@]2(CCOc3ccc(F)cc32)N1 | -8.25% (inactive) | 
N[C@@H](C(=O)N[C@@H]1C(=O)N2C(C(=O)O)=C(Cl)CS[C@H]12)c1ccccc1 | -0.855% [at 6.97 µM] (inactive) | 
CCn1nc(C(=O)O)c(=O)c2cc3c(cc21)OCO3 | -16% (inactive) | 
CC(C)NCC(O)c1ccc(NS(C)(=O)=O)cc1 (stereo not given) | 8.79% [at 76.8 µM] (inactive) | 
Cn1cc(S(C)=O)c(=O)c2ccc(F)cc21 (stereo not given) | -12.6% (inactive) | 
NS(=O)(=O)c1cc2c(cc1Cl)NC(C1CC3C=CC1C3)NS2(=O)=O (stereo not given) | 3% (inactive) | 
Nc1c2c(nc3ccccc13)CCCC2O (stereo not given) | 8.15% (inactive) | 
O=C(O)CN(CCOCCOCCN(CC(=O)O)CC(=O)O)CC(=O)O | 6.54% [at 0.29 µM] (inactive) | 
CC(C)CNCC(C)C | 20.9% [at 76.8 µM] (inactive) | 
CCCCCOC(=O)CCCCC | -14.1% [at 76.8 µM] (inactive) | 
Cc1c(O)cccc1O | 6.65% [at 76.8 µM] (inactive) | 
COc1cc(C(=O)N2CCCCCCC2)cc(OC)c1OC | -6.65% (inactive) | 
